Results on 28 molecules are retold here after PubChem BioAssay (EPA / NIEHS).

The structures appear in SMILES notation. Active and inactive are the calls of the source. How the source made its calls: active means hit-call score of the fitted dose curve at least 0.9, where 1 is the maximum; inactive means score below 0.9.

Read-out in one experiment: Insulin Like Growth Factor 1 (IGF1), IGF1 (gene 3479)
In words: LTEA_HepaRG_IGF1: Life Technologies and Expression Analysis (LTEA) Assay for Insulin Like Growth Factor 1 (IGF1) using HepaRG (AID 2283506). The note with it: mRNA level, 48 h; actives raise or lower the signal. The method, boiled down: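 Using human HepaRG liver cells, IGF1 transcript induction or suppression is measured 48 h after dosing across eight concentrations capped at 100 uM. Values derive from bidirectional concentration-response fitting with DMSO as baseline.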
With `Nc1cc(Cl)cc(C(=O)O)c1Cl`, the molecule was classed as inactive.
Turning to `O=C(Nc1ccccc1)c1ccccc1I`, the AC50 is 19.1 µM (active).
On to `OCCOCCO`, for which the outcome was inactive.
In the case of `Nc1ccc(Cl)cc1N`, the AC50 is 25 µM (active).
Take `Cc1ccc(N)cc1`: the molecule was called inactive.
On the same count and under the same terms, the entry for `N#CC(Br)Br` is “inactive”; for `Nc1ccc(Oc2ccc(N)cc2)cc1` it is “inactive”.
On the same count and under the same terms, the entry for `[O-][Cl+]O` is “inactive”; for `CCCCCCCCOC(=O)c1ccc(C(=O)OCCCCCCCC)c(C(=O)OCCCCCCCC)c1` it is “inactive”.
Regarding `COc1cc(C=O)cc2c1[C@H](COC(N)=O)[C@]1(OC(C)=O)ON2C[C@H]2[C@@H]1N2C(C)=O`, the AC50 is 0.5 µM (active).
As for `CCCCC(CC)COC(=O)c1ccc(C(=O)OCC(CC)CCCC)c(C(=O)OCC(CC)CCCC)c1` (configuration not stated), the result was inactive.
The same measure, in the same setting: the entry for `Cn1cc(-c2ccccc2)c(=O)c(-c2cccc(C(F)(F)F)c2)c1` is “inactive”.
The same measure, in the same setting: the entry for `CN(C)c1ccccc1` is “inactive”; for `CCC(C)c1ccc(O)cc1` (configuration not stated) it is “inactive”; for `N#CC(Br)(Br)C(N)=O` it is “inactive”.
The same measure, in the same setting: with `C1=Cc2cccc3cccc1c23` the entry was “inactive”.
On to `CO[C@@H]1[C@H](OC(=O)NC(=O)CCl)CC[C@]2(CO2)[C@H]1[C@@]1(C)O[C@@H]1CC=C(C)C`, for which the concentration at half-maximal activity (AC50) was 3.17 µM (active).
On to `CC(C)(C)OOC(C)(C)CCC(C)(C)OOC(C)(C)C`, for which the outcome was inactive.
With `Cc1cccc(N)c1N`, the AC50 was 50 µM (active).
Turning to `O=C(Oc1ccc(Br)cc1)N1CCN2CCC1CC2`, the molecule was classed as inactive.
For the molecule `O=P(OCCCl)(OCCCl)OCCCl`, the result was inactive.
Still for that read-out and setting: with `CNC(=O)Oc1cccc2c1OC(C)(C)C2` the entry was “inactive”.
Consider `ClC1=C(Cl)C2(Cl)C3C(Cl)C=CC3C1(Cl)C2(Cl)Cl` (configuration not stated), for which the AC50 is 5.6 µM (active).
Take `[Cl-].[Cl-].[Hg+2]`: the molecule was called inactive.
Still for that read-out and setting: the entry for `O=Cc1ccco1` is “inactive”; for `Cc1ccc(N)c(N)c1` it is “inactive”; for `COP(=S)(OC)SCN1C(=O)c2ccccc2C1=O` it is “inactive”.
Same read-out and setting: with `CC(C)COC(=O)c1ccccc1C(=O)OCC(C)C` the entry was “inactive”.

Read-out in another experiment: Intercellular Adhesion Molecule 1 (ICAM1), ICAM1 (gene 3383)
In words: LTEA_HepaRG_ICAM1: Life Technologies and Expression Analysis (LTEA) Assay for Intercellular Adhesion Molecule 1 (ICAM1) using HepaRG (AID 2283507). The note with it: mRNA level, 48 h; actives raise or lower the signal. The method, boiled down: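 Differentiated HepaRG cells in serum-free induction medium were exposed in duplicate for 48 h to eight half-log concentrations up to 100 uM in 0.5% DMSO. Transcript levels were measured by qRT-PCR normalized to ACTB, GAPDH and POLR2A; bidirectional fits relative to DMSO.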
As for `Nc1cc(Cl)cc(C(=O)O)c1Cl`, the molecule was called inactive.
The same measure, in the same setting: the entry for `O=C(Nc1ccccc1)c1ccccc1I` is “inactive”; for `OCCOCCO` it is “inactive”.
On the same count and under the same terms, the entry for `Nc1ccc(Cl)cc1N` is “inactive”.
The same measure, in the same setting: the entry for `Cc1ccc(N)cc1` is “inactive”; for `N#CC(Br)Br` it is “inactive”.
Regarding `Nc1ccc(Oc2ccc(N)cc2)cc1`, the molecule was called inactive.
Still for that read-out and setting: the entry for `[O-][Cl+]O` is “inactive”; for `CCCCCCCCOC(=O)c1ccc(C(=O)OCCCCCCCC)c(C(=O)OCCCCCCCC)c1` it is “inactive”.
As to `COc1cc(C=O)cc2c1[C@H](COC(N)=O)[C@]1(OC(C)=O)ON2C[C@H]2[C@@H]1N2C(C)=O`, the AC50 is 1.31 µM (active).
For the molecule `CCCCC(CC)COC(=O)c1ccc(C(=O)OCC(CC)CCCC)c(C(=O)OCC(CC)CCCC)c1` (configuration not stated), the result was inactive.
As for `Cn1cc(-c2ccccc2)c(=O)c(-c2cccc(C(F)(F)F)c2)c1`, the call was inactive.
Turning to `CN(C)c1ccccc1`, the result was inactive.
The same measure, in the same setting: the entry for `CCC(C)c1ccc(O)cc1` (configuration not stated) is “inactive”; for `N#CC(Br)(Br)C(N)=O` it is “inactive”.
Same read-out and setting: the entry for `C1=Cc2cccc3cccc1c23` is “inactive”.
As for `CO[C@@H]1[C@H](OC(=O)NC(=O)CCl)CC[C@]2(CO2)[C@H]1[C@@]1(C)O[C@@H]1CC=C(C)C`, the call was inactive.
Same read-out and setting: with `CC(C)(C)OOC(C)(C)CCC(C)(C)OOC(C)(C)C` the entry was “inactive”.
Still for that read-out and setting: with `Cc1cccc(N)c1N` the entry was “inactive”; with `O=C(Oc1ccc(Br)cc1)N1CCN2CCC1CC2`, “inactive”; with `O=P(OCCCl)(OCCCl)OCCCl`, “inactive”.
Still for that read-out and setting: the entry for `CNC(=O)Oc1cccc2c1OC(C)(C)C2` is “inactive”; for `ClC1=C(Cl)C2(Cl)C3C(Cl)C=CC3C1(Cl)C2(Cl)Cl` (configuration not stated) it is “inactive”; for `[Cl-].[Cl-].[Hg+2]` it is “inactive”.
Regarding `O=Cc1ccco1`, the molecule was classed as inactive.
Consider `Cc1ccc(N)c(N)c1`, for which the outcome was inactive.
On the same count and under the same terms, the entry for `COP(=S)(OC)SCN1C(=O)c2ccccc2C1=O` is “inactive”.
`CC(C)COC(=O)c1ccccc1C(=O)OCC(C)C`: the molecule was called inactive.

Read-out in the next experiment: Insulin-like growth factor-binding protein 1 (IGFBP1), IGFBP1 (gene 3484)
Description: LTEA_HepaRG_IGFBP1: Life Technologies and Expression Analysis (LTEA) Assay for Insulin-like growth factor-binding protein 1 (IGFBP1) using HepaRG (AID 2283508). The note with it: mRNA level, 48 h; actives raise or lower the signal. In short, it runs like this:
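Differentiated human HepaRG cells in serum-free induction medium were exposed in duplicate for 48 h to eight concentrations, top 100 uM with half-log dilutions, in 0.5% DMSO. Transcript levels came from qRT-PCR normalised to ACTB, GAPDH and POLR2A, fitted bidirectionally against DMSO.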
Regarding `Nc1cc(Cl)cc(C(=O)O)c1Cl`, the molecule was classed as inactive.
For the molecule `O=C(Nc1ccccc1)c1ccccc1I`, the concentration at half-maximal activity (AC50) is 34.8 µM (active).
For the molecule `Nc1ccc(Oc2ccc(N)cc2)cc1`, the outcome was inactive.
Consider `COc1cc(C=O)cc2c1[C@H](COC(N)=O)[C@]1(OC(C)=O)ON2C[C@H]2[C@@H]1N2C(C)=O`, for which the AC50 is 4.86 µM (active).
Regarding `CN(C)c1ccccc1`, the molecule was called inactive.
Regarding `N#CC(Br)(Br)C(N)=O`, the outcome was inactive.
On the same count and under the same terms, the entry for `C1=Cc2cccc3cccc1c23` is “inactive”; for `CO[C@@H]1[C@H](OC(=O)NC(=O)CCl)CC[C@]2(CO2)[C@H]1[C@@]1(C)O[C@@H]1CC=C(C)C` it is “inactive”.
Same read-out and setting: with `CC(C)(C)OOC(C)(C)CCC(C)(C)OOC(C)(C)C` the entry was “inactive”.
`Cc1cccc(N)c1N`: the half-maximal activity concentration (AC50) was 22.9 µM (active).
In the case of `O=C(Oc1ccc(Br)cc1)N1CCN2CCC1CC2`, the outcome was inactive.
Same read-out and setting: the entry for `CNC(=O)Oc1cccc2c1OC(C)(C)C2` is “inactive”; for `Cc1ccc(N)c(N)c1` it is “inactive”.

Read-out in the next experiment: Interleukin 6 (IL6), IL6 (gene 3569)
In words: LTEA_HepaRG_IL6: Life Technologies and Expression Analysis (LTEA) Assay for Interleukin 6 (IL6) using HepaRG (AID 2283509). The note with it: mRNA level, 48 h; actives raise or lower the signal. In short, it runs like this:
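HepaRG, ~100,000 cells/well, 48 h pre-culture; serum-free induction medium; cmpd 8-pt half-log from 100 uM, 0.5% DMSO, duplicate, 48 h. Lysis in RLT, TaqMan qRT-PCR; gain or loss vs DMSO.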
Regarding `Nc1cc(Cl)cc(C(=O)O)c1Cl`, the outcome was inactive.
The same measure, in the same setting: the entry for `O=C(Nc1ccccc1)c1ccccc1I` is “inactive”.
Still for that read-out and setting: the entry for `OCCOCCO` is “inactive”.
In the case of `Nc1ccc(Cl)cc1N`, the concentration at half-maximal activity (AC50) was 73.4 µM (active).
Turning to `Cc1ccc(N)cc1`, the molecule was called inactive.
As for `N#CC(Br)Br`, the call was inactive.
As to `Nc1ccc(Oc2ccc(N)cc2)cc1`, the molecule was classed as inactive.
Still for that read-out and setting: the entry for `[O-][Cl+]O` is “inactive”; for `CCCCCCCCOC(=O)c1ccc(C(=O)OCCCCCCCC)c(C(=O)OCCCCCCCC)c1` it is “inactive”.
On to `COc1cc(C=O)cc2c1[C@H](COC(N)=O)[C@]1(OC(C)=O)ON2C[C@H]2[C@@H]1N2C(C)=O`, for which the AC50 was 1.52 µM (active).
Take `CCCCC(CC)COC(=O)c1ccc(C(=O)OCC(CC)CCCC)c(C(=O)OCC(CC)CCCC)c1` (configuration not stated): the molecule was called inactive.
Same read-out and setting: the entry for `Cn1cc(-c2ccccc2)c(=O)c(-c2cccc(C(F)(F)F)c2)c1` is “inactive”; for `CN(C)c1ccccc1` it is “inactive”.
The same measure, in the same setting: the entry for `CCC(C)c1ccc(O)cc1` (configuration not stated) is “inactive”.
Same read-out and setting: with `N#CC(Br)(Br)C(N)=O` the entry was “inactive”; with `C1=Cc2cccc3cccc1c23`, “inactive”.
For `CO[C@@H]1[C@H](OC(=O)NC(=O)CCl)CC[C@]2(CO2)[C@H]1[C@@]1(C)O[C@@H]1CC=C(C)C`, the outcome was inactive.
The same measure, in the same setting: with `CC(C)(C)OOC(C)(C)CCC(C)(C)OOC(C)(C)C` the entry was “inactive”; with `Cc1cccc(N)c1N`, “inactive”; with `O=C(Oc1ccc(Br)cc1)N1CCN2CCC1CC2`, “inactive”.
As to `O=P(OCCCl)(OCCCl)OCCCl`, the outcome was inactive.
On the same count and under the same terms, the entry for `CNC(=O)Oc1cccc2c1OC(C)(C)C2` is “inactive”; for `ClC1=C(Cl)C2(Cl)C3C(Cl)C=CC3C1(Cl)C2(Cl)Cl` (configuration not stated) it is “inactive”; for `[Cl-].[Cl-].[Hg+2]` it is “inactive”.
Same read-out and setting: the entry for `O=Cc1ccco1` is “inactive”; for `Cc1ccc(N)c(N)c1` it is “inactive”; for `COP(=S)(OC)SCN1C(=O)c2ccccc2C1=O` it is “inactive”.
In the case of `CC(C)COC(=O)c1ccccc1C(=O)OCC(C)C`, the result was inactive.

In general, AC50 refers to the concentration at which the activity in the assay is half-maximal.
